PubChem BioAssay (NCATS)
Inconclusive results are not listed. The source made the active and inactive calls. Unless noted, calls come from the whole dose curve.

Columns and labels:
[1] = target: Androgen receptor (Homo sapiens) (UniProt P10275); assay: qHTS assay for small molecule agonists of androgen receptor signaling (AID 588515; active = well fitted curve in the direction sought with a large enough effect in the signal ratio, with a control signal flat; the % refers to the signal ratio; note: % is set by controls: 0 for no effect and ±100 for the full control effect); conditions: AR-UAS-bla HEK293, beta-lactamase ratio, agonist 16 h; stronger effect = higher value
Chain of Androgen receptor (Homo sapiens) (P10275 whole entry, looked up): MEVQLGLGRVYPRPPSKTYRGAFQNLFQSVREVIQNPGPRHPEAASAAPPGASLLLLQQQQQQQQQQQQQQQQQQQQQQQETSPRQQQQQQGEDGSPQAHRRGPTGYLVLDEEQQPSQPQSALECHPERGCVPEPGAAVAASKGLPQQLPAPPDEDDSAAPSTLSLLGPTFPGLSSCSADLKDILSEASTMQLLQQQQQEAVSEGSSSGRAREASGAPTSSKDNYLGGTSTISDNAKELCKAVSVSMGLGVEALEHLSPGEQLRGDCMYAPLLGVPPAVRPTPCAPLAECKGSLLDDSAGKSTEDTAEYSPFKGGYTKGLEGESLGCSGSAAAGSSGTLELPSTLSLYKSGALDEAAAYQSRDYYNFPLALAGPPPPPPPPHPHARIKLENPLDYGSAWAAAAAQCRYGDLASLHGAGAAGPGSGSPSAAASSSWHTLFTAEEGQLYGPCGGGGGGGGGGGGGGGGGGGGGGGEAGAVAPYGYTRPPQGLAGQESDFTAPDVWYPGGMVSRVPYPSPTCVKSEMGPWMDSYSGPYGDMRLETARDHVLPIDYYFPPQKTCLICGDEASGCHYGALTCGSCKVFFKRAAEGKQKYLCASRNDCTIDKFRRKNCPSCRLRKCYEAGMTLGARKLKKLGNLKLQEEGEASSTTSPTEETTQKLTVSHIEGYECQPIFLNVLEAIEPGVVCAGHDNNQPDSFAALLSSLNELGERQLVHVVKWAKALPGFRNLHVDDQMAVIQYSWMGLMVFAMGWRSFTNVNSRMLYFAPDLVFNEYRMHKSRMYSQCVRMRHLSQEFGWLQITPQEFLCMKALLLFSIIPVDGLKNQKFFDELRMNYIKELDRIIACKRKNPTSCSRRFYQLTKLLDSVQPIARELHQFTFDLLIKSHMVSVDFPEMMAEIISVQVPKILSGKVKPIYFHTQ
Summary of the method: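 Stimulation of an AR-responsive β-lactamase reporter in GripTite HEK293 cells was measured after 16 h compound exposure at 37 °C, via CCF4 fluorescence after 2 h RT. EC50 from Hill fits, normalized to R1881 at 30 nM.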

[2] = target: Androgen receptor (Homo sapiens) (UniProt P10275); assay: qHTS assay for small molecule antagonists of androgen receptor signaling (AID 588516; active = well fitted curve in the direction sought with a large enough effect in the signal ratio, with a control signal flat, not every such curve was filed as active; the % refers to the signal ratio; note: % is set by controls: 0 for no effect and ±100 for the full control effect); conditions: AR-UAS-bla HEK293, beta-lactamase ratio, antagonist mode, 16 h; series mostly up to 76.8 µM
Summary of the method: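 HEK293 AR-UAS-bla cells, 10% dialyzed FBS medium; cpd titration + R1881 10 nM final, 16 h 37 C; CCF4 2 h RT; FRET ratio; IC50/efficacy via Hill fit.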

[3] = target: Peroxisome proliferator-activated receptor delta (Homo sapiens) (UniProt Q03181); assay: qHTS assay for small molecule agonists of peroxisome proliferator-activated receptor delta signaling (AID 588534); conditions: HEK293T PPARdelta-UAS-bla, beta-lactamase ratio, 18 h; series mostly up to 76.7 µM;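 note: 0% = DMSO basal wells and 100% = positive control agonist at 10 µM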
Chain of Peroxisome proliferator-activated receptor delta (Homo sapiens) (Q03181 whole entry, looked up): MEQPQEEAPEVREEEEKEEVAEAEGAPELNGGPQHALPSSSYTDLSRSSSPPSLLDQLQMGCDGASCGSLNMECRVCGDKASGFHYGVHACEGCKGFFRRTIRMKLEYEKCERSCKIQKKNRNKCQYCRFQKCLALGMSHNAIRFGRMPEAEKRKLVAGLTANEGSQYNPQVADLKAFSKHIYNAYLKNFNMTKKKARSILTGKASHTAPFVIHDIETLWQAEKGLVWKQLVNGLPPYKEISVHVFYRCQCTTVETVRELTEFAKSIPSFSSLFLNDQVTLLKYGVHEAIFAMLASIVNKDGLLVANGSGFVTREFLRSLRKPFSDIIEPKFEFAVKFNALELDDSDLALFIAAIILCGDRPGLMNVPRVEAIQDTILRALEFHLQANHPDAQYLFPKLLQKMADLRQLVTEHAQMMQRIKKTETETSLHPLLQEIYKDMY
Summary of the method: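 Agonist-mode beta-lactamase reporter readout (CCF4 dye, 2 h at RT) after 18 h at 37 °C exposure to a titration; Hill-equation fitting gave EC50 and maximal response.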

[4] = qHTS assay for small molecule antagonists of peroxisome proliferator-activated receptor delta signaling (AID 588535; active = well fitted inhibition curve with a large enough effect in the signal ratio, with a control signal flat, not every such curve was filed as active; the % refers to the signal ratio;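 for max response: cells co-treated with a PPAR-delta agonist as stimulator during compound exposure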); conditions: HEK293T PPARd-UAS-bla, beta-lactamase FRET ratio, 18 h; 460 nm channel
Summary of the method: (§1)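 Fluorescence from CCF4-loaded GeneBLAzer PPAR-delta-UAS-bla HEK293T cells (2 hrs RT loading) quantified reporter inhibition after an 18 hr, 37 C compound exposure across a titration.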

[5] = target: Peroxisome proliferator-activated receptor delta (Homo sapiens) (UniProt Q03181); assay: as above; conditions: HEK293T PPARd-UAS-bla, beta-lactamase FRET ratio, 18 h; series mostly up to 76.7 µM
Summary of the method: as §1

[6] = target: Peroxisome proliferator-activated receptor gamma (Homo sapiens) (UniProt P37231); assay: qHTS assay for small molecule agonists of peroxisome proliferator-activated receptor gamma signaling (AID 588536; active = well fitted curve in the direction sought with a large enough effect in the signal ratio, with a control signal flat, not every such curve was filed as active; the % refers to the signal ratio;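 note: 0% = DMSO basal wells and 100% = rosiglitazone at 2 µM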); conditions: HEK293 PPARg-UAS-bla, beta-lactamase ratio, 16 h; series mostly up to 76.7 µM
Summary of the method: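 Cells were plated and held 6–6.5 h at 37 C, then compounds were added as a titration series. After a further 16 h, CCF4 dye was loaded for 2 h at room temperature and emission at 460/530 nm recorded.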

[7] = target: Peroxisome proliferator-activated receptor gamma (Homo sapiens) (UniProt P37231); assay: qHTS assay for small molecule antagonists of peroxisome proliferator-activated receptor gamma signaling (AID 588537; active = well fitted inhibition curve with a large enough effect in the signal ratio, with a control signal flat, not every such curve was filed as active; the % refers to the signal ratio;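 note: reporter cells co-stimulated with 50 nM rosiglitazone agonist during compound treatment; % of control where 0% means no effect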); conditions: HEK293 PPARg-UAS-bla, beta-lactamase ratio, antagonist mode; series mostly up to 76.8 µM
Summary of the method: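 Fluorescence at 460 and 530 nm (405 nm excitation) reported beta-lactamase cleavage of CCF4 after 2 h room-temperature loading. HEK293 reporter cells in 1% charcoal/dextran-treated FBS had received compound and rosiglitazone for 16 h.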

[8] = target: Vitamin D3 receptor (Homo sapiens) (UniProt P11473); assay: qHTS assay for small molecule antagonists of vitamin D receptor signaling (AID 588541); conditions: HEK293T VDR-UAS-bla, beta-lactamase ratio, antagonist mode; series mostly up to 76.7 µM;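 note: receptor activated by calcitriol during compound treatment; % is set by controls: 0 for no effect and ±100 for the full control effect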
Chain of Vitamin D3 receptor (Homo sapiens) (P11473 whole entry, looked up): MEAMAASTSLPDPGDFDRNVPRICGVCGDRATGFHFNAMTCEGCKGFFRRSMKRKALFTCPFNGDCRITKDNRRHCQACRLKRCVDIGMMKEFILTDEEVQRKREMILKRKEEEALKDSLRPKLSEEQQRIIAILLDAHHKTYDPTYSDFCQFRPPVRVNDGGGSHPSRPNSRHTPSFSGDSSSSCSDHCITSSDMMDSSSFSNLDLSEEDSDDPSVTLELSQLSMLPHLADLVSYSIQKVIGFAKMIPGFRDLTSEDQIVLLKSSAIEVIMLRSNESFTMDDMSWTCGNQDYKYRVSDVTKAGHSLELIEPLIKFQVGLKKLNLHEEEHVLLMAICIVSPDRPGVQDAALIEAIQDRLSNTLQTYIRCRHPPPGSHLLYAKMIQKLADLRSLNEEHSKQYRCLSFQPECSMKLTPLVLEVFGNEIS
Summary of the method: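 VDR-UAS-bla HEK293T cells in 2% charcoal-stripped FBS were stimulated with 1-alpha,25-dihydroxyvitamin D3 (3 nM final) plus compound for 16 h at 37 C. The beta-lactamase CCF4 readout was normalized to 50 nM agonist and DMSO, and Hill fits gave IC50.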

[9] = target: Vitamin D3 receptor (Homo sapiens) (UniProt P11473); assay: qHTS assay for small molecule agonists of vitamin D receptor signaling (AID 588543); conditions: HEK293T VDR-UAS-bla, beta-lactamase ratio, 16 h; series mostly up to 76.8 µM;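 note: 0% = DMSO basal and 100% = reference agonist control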
Summary of the method: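 β-lactamase reporter, VDR-UAS-bla HEK293T, agonist mode. Cells plated 5 h at 37 °C, compound titration 16 h at 37 °C, CCF4 dye 2 h RT, ratio 460/530 nm. Hill fit → EC50, efficacy vs 50 nM 1α,25-(OH)2D3.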

[10] = qHTS assay for small molecule agonists of retinoid X receptor alpha signaling (AID 588544); conditions: HEK293T RXRa-UAS-bla, beta-lactamase reporter, 18 h; 530 nm emission; note: potency is the fitted concentration of half-maximal effect;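 for activation: 0% = DMSO basal wells and 100% = reference agonist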
[11] = target: Retinoic acid receptor RXR-alpha (Homo sapiens) (UniProt P19793); assay: as above; conditions: HEK293T RXRa-UAS-bla, beta-lactamase reporter, 18 h; series mostly up to 76.7 µM
Chain of Retinoic acid receptor RXR-alpha (Homo sapiens) (P19793 whole entry, looked up): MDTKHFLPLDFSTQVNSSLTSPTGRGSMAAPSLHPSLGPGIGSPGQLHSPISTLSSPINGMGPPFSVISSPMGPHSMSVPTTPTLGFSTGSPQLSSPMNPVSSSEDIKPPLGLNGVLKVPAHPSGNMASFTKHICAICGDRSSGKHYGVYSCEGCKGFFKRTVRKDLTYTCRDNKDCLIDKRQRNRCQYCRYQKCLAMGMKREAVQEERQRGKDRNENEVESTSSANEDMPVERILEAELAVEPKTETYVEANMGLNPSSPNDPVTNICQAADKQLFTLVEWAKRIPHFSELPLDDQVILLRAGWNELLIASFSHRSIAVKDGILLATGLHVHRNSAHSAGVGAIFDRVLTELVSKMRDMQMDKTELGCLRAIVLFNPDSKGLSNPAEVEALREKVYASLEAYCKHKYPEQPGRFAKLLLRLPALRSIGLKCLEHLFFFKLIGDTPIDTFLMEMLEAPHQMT

[12] = target: Thyroid hormone receptor beta (Homo sapiens) (UniProt P10828); assay: qHTS assay for small molecule agonists of thyroid hormone receptor beta signaling (AID 588545); conditions: TR-UAS-bla GripTite HEK 293, beta-lactamase ratio, agonist mode, 18 h; series mostly up to 76.7 µM;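 note: 0% = DMSO only and 100% = 10 nM T3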
Chain of Thyroid hormone receptor beta (Homo sapiens) (P10828 whole entry, looked up): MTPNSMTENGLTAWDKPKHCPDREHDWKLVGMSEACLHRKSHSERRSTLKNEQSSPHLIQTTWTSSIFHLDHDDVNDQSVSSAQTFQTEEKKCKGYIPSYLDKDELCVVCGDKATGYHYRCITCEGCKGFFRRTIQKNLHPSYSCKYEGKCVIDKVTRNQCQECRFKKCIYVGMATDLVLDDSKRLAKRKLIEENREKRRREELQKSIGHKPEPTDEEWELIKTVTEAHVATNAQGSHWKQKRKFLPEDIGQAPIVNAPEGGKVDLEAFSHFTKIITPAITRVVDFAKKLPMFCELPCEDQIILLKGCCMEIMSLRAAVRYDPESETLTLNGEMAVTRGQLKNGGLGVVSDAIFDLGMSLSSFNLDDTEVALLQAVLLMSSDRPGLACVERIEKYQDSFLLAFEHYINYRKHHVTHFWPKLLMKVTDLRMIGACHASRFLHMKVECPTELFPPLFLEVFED
Summary of the method: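 TR-UAS-bla GripTite HEK 293 cells (2500/well, medium with 2% charcoal/dextran FBS) were treated in agonist mode for 18 h at 37 C, titrated. Beta-lactamase was read by CCF4 ratio after 2 h; normalized to 10 nM T3 (100%) and DMSO, Hill-fitted for EC50 and efficacy.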

[13] = qHTS assay for small molecule antagonists of retinoid X receptor alpha signaling (AID 588546; active = well fitted inhibition curve with a large enough effect in the signal ratio, with a control signal flat, not every such curve was filed as active; the % refers to the signal ratio;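 note: cells stimulated with 9-cis-retinoic acid as agonist; % is set by controls: 0 for no effect and ±100 for the full control effect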); conditions: HEK293T RXRa-UAS-bla, beta-lactamase ratio, antagonist mode; measured here: W530 green channel, cytotoxicity proxy
Summary of the method: (§2)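 Beta-lactamase reporter inhibition, read as CCF4 fluorescence ratio (ex 405, em 460/530 nm) after 2 h at RT. HEK293T UAS-bla cells, 2500/well, were stimulated with 9-cis-RA at 500 or 100 nM final alongside test compound for 18 h at 37 C.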

[14] = target: Retinoic acid receptor RXR-alpha (Homo sapiens) (UniProt P19793); assay: as above; conditions: HEK293T RXRa-UAS-bla, beta-lactamase ratio, antagonist mode
Summary of the method: as §2

[15] = target: Thyroid hormone receptor beta (Homo sapiens) (UniProt P10828); assay: qHTS assay for small molecule antagonists of thyroid hormone receptor beta signaling (AID 588547; active = well fitted inhibition curve with a large enough effect in the signal ratio, with a control signal flat, not every such curve was filed as active; the % refers to the signal ratio); conditions: TR-UAS-bla HEK293, beta-lactamase ratio, antagonist mode, 18 h
Summary of the method: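 TR-UAS-bla GripTite HEK293 cells in 2% charcoal/dextran FBS medium; compounds 0.59 nM to 92 uM with T3 at 0.4nM final, 18 h at 37 C. Beta-lactamase read by CCF4 fluorescence (460/530 nm); Hill fits gave IC50 and efficacy.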

[16] = qHTS assay for small molecule agonists of the antioxidant response element (ARE) signaling pathway (AID 651741; active = well fitted activation curve with a large enough effect in the signal ratio; the % refers to the signal ratio; note: % of control where 0% means no effect); conditions: HepG2 ARE-bla reporter, beta-lactamase FRET ratio, 16 h; series mostly up to 96 µM
Summary of the method: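 Stably integrated ARE-beta-lactamase reporter HepG2 cells; 16 h compound incubation, 37 C; LiveBLAzer FRET substrate 2 h at room temperature; fluorescence intensity.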

[17] = qHTS assay for small molecule activators of the nuclear factor-kappa B (NF-kB) signaling pathway (AID 651749; active = well fitted activation curve with a large enough effect in the signal ratio; the % refers to the signal ratio; note: % of control where 0% means no effect); conditions: NF-kB-bla ME-180 cells, beta-lactamase FRET ratio, 16 h; activation: stronger effect = higher value
Summary of the method: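 In this qHTS format, compounds acting as activators increase NF-kB-driven beta-lactamase in ME-180 cells, measured as disrupted FRET after 16 hr exposure at 37C and 5% CO2.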

[18] = target: Peroxisome proliferator-activated receptor alpha (Homo sapiens) (UniProt Q07869); assay: qHTS assay for small molecule agonists of the peroxisome proliferator-activated receptor alpha (PPARalpha) signaling pathway (AID 651778; active = well fitted curve in the direction sought with a large enough effect; an effect the other way counts as inactive or inconclusive; note: % of control where 0% means no effect); conditions: PathHunter PPARalpha complementation, chemiluminescence, 6 h; max response: stronger effect = higher value
Chain of Peroxisome proliferator-activated receptor alpha (Homo sapiens) (Q07869 whole entry, looked up, the tested form may be a part): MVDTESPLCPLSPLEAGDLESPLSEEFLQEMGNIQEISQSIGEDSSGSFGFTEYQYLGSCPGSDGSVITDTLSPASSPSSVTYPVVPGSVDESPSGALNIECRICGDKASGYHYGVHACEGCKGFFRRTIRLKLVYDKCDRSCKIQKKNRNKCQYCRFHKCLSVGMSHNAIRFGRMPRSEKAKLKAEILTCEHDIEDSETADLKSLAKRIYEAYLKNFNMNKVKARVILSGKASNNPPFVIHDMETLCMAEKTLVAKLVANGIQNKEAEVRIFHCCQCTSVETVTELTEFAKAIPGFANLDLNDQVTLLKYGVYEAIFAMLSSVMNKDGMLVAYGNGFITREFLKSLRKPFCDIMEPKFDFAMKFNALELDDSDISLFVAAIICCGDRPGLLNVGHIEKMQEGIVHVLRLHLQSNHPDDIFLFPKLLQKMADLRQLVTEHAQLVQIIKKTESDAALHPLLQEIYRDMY
Summary of the method: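 Enzyme-fragment complementation assay in which ligand-bound PPARalpha translocates and forms an active enzyme that generates chemiluminescence. Cells were plated overnight, exposed to compound for 6 hr at 37 C, and then given detection reagent for 60 min at room temperature.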

[19] = qHTS assay for small molecule agonists of the antioxidant response element (ARE) signaling pathway measured by Nrf2-dependant transcriptional activity (AID 720636; active = well fitted curve in the direction sought with a large enough effect in the repeat runs; an effect the other way counts as inactive or inconclusive;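 note: HepG2 cells with an ARE-driven luciferase reporter; % of control where 0% means no effect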); conditions: ARE-luc HepG2, Nrf2 luciferase reporter, 16 h; series mostly up to 92.4 µM
Summary of the method: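 Reporter gene assay, HepG2 ARE-luc: 16 hr compound, 37 C, 5% CO2; read-out luciferase luminescence.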

[20] = qHTS assay for cell viability of HEK293 cells (AID 743288; active = well fitted curve in the direction sought with a large enough effect; an effect the other way counts as inactive or inconclusive; note: % is set by controls: 0 for no effect and ±100 for the full control effect; nearly all actives have a fitted effect of over 50% in size); conditions: ATP luminescence (CellTiter-Glo), 18 h; max response: stronger effect = lower value
Summary of the method: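 ATP luminescence (CellTiter-Glo) reports metabolically competent cell number after parental HEK293 cells, 2,000/well, were treated with DMSO-dissolved compounds for 18 h at 37 C; reagent incubation 30 min, room temperature.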

[21] = qHTS assay for cell viability of the p53RE-bla HCT-116 cell line (AID 743292; active = well fitted curve in the direction sought with a large enough effect; an effect the other way counts as inactive or inconclusive; note: % is set by controls: 0 for no effect and ±100 for the full control effect; nearly all actives have a fitted effect of over 55% in size); conditions: p53RE-bla HCT-116 viability, ATP luminescence, 16 h; series mostly up to 95 µM
Summary of the method: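 Readout: CellTiter-Glo luminescence after 30 min RT. Treatment: compounds in DMSO, 16 h, 37 C. Cells: CellSensor p53RE-bla HCT-116, 4,000/well, preincubated 5 h.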

[22] = target: Nuclear receptor subfamily 1 group I member 2 (Rattus norvegicus) (UniProt Q9R1A7); assay: qHTS assay for small molecule activators of the rat pregnane X receptor (rPXR) signaling pathway (AID 651751; call rule not given here; note: 0% is about no effect); conditions: rPXR reporter cells, luciferase (One-Glo), 24 h
Chain of Nuclear receptor subfamily 1 group I member 2 (Rattus norvegicus) (Q9R1A7 whole entry, looked up): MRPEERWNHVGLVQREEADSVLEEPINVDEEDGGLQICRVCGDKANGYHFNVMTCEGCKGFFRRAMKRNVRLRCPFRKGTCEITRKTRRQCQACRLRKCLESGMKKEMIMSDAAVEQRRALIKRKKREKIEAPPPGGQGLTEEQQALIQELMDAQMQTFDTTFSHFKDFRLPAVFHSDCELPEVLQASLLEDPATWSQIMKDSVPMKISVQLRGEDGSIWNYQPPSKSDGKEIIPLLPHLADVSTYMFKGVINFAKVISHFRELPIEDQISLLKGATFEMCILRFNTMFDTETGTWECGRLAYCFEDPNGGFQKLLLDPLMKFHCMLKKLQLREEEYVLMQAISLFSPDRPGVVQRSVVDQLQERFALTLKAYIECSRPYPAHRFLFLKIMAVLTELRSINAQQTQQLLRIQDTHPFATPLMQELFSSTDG

[23] = target: Bile acid receptor (Homo sapiens) (UniProt Q96RI1); assay: qHTS assay for small molecule agonists of farnesoid X receptor signaling (AID 588527); conditions: HEK293T FXR-UAS-bla, beta-lactamase ratio, 16 h; activation: stronger effect = higher value;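 note: 0% = vehicle basal and 100% = reference agonist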
Chain of Bile acid receptor (Homo sapiens) (Q96RI1 whole entry, looked up): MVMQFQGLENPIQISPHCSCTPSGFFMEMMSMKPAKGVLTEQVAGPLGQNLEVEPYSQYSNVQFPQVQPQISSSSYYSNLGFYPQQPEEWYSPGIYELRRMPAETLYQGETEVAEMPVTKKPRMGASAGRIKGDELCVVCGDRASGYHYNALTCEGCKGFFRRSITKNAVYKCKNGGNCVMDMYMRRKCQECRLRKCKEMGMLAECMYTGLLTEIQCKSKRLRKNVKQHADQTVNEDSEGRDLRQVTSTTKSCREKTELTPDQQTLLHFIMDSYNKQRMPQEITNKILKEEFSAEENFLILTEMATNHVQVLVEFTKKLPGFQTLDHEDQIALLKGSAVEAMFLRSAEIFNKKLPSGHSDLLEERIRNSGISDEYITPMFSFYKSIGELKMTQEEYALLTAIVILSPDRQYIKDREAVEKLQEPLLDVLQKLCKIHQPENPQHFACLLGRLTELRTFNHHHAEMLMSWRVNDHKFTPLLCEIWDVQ
Summary of the method: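 FXR-UAS-bla HEK293T cells (10% dialyzed FBS) preincubated 5-7 h at 37 C, then compounds at up to 92 uM for 16 h at 37 C. CCF4 beta-lactamase read-out after 2 h RT. Normalized to chenodeoxycholic acid (100 uM) and DMSO; Hill fit gave EC50 and efficacy.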

[24] = target: Glucocorticoid receptor (Homo sapiens) (UniProt P04150); assay: qHTS assay for small molecule agonists of glucocorticoid receptor signaling (AID 588532; active = well fitted curve in the direction sought with a large enough effect in the signal ratio, with a control signal flat; the % refers to the signal ratio;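 note: 100% = dexamethasone at 0.1 µM and 0% = DMSO only wells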); conditions: HeLa MMTV-bla, beta-lactamase ratio, agonist, 18 h; activation: stronger effect = higher value, percent of dexamethasone control, DMSO zero
Chain of Glucocorticoid receptor (Homo sapiens) (P04150 whole entry, looked up): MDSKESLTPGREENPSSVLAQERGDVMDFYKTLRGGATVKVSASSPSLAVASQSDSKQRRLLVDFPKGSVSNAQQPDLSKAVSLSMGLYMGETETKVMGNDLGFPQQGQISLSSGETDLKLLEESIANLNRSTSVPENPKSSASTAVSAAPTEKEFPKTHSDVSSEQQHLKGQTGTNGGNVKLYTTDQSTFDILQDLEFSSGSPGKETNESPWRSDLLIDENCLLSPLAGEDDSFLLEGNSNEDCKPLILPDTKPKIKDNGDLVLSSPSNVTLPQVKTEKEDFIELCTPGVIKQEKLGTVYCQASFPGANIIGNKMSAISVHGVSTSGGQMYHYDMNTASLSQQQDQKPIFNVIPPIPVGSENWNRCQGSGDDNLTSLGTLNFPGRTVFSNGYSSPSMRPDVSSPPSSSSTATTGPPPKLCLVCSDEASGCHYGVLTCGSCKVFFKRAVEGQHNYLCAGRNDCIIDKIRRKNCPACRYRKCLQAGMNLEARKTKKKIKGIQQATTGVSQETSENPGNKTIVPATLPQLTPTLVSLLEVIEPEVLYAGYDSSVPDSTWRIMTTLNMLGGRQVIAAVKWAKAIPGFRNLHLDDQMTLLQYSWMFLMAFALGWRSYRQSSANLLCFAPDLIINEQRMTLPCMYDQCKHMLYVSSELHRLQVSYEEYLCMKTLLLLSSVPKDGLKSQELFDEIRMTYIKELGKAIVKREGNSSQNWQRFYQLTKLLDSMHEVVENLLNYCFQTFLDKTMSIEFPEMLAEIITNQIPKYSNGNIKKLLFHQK
Summary of the method: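 MMTV-bla HeLa beta-lactamase reporter cells in 1% charcoal/dextran FBS medium, compounds up to 92 uM for 18 h at 37 C, CCF4 readout; normalized to 0.1 uM dexamethasone (100%), EC50 and efficacy from Hill fits.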

[25] = qHTS assay for environmental chemicals that activate the Aryl hydrocarbon Receptor (AhR) signaling pathway (AID 651777; active = well fitted curve in the direction sought with a large enough effect; an effect the other way counts as inactive or inconclusive; note: % of control where 0% means no effect; nearly all actives have a fitted effect of over 15% in size); conditions: 1A2-DRE human hepatoma cells, luciferase, 24 h; activation: stronger effect = higher value
Summary of the method: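 Stable CYP1A2 promoter/DRE-luciferase human hepatoma line treated 24 hr; One-Glo luminescence, 30 min RT.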

[26] = qHTS assay for small molecule agonists of the antioxidant response element (ARE) signaling pathway measured by Nrf2-dependant transcriptional activity - cell viability counter screen (AID 720653; active = well fitted curve in the direction sought with a large enough effect in the repeat runs; an effect the other way counts as inactive or inconclusive; note: % is set by controls: 0 for no effect and ±100 for the full control effect); conditions: ARE-bla HepG2 viability, CellTiter-Glo ATP luminescence, 16 h; max response: stronger effect = lower value
Summary of the method: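 ARE-bla HepG2 cells treated with compounds for 16 h at 37C; this counter screen measures viability as intracellular ATP by CellTiter-Glo luminescence after 30 min at room temperature.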

[27] = qHTS assay for small molecule activators of the human pregnane X receptor (PXR) signaling pathway (AID 720659; call rule not given here; note: 0% is about no effect); conditions: DPX-2 HepG2 CYP3A4-luciferase, 24 h; series mostly up to 92.3 µM
[28] = target: Bile acid receptor (Homo sapiens) (UniProt Q96RI1); assay: qHTS assay for small molecule antagonists of farnesoid X receptor signaling (AID 588526); conditions: HEK293T FXR-UAS-bla, beta-lactamase ratio, antagonist mode; series mostly up to 76.7 µM; note: % is set by controls: 0 for no effect and ±100 for the full control effect
Summary of the method: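 Antagonist mode: titrated compounds tested against chenodeoxycholic acid stimulation (normalized to 50 uM CDCA and DMSO) in GeneBLAzer HEK293T cells for 16 h. Beta-lactamase read by CCF4 fluorescence; IC50 from Hill fits.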

[29] = target: Glucocorticoid receptor (Homo sapiens) (UniProt P04150); assay: qHTS assay for small molecule antagonists of glucocorticoid receptor signaling (AID 588533; active = well fitted inhibition curve with a large enough effect in the signal ratio, with a control signal flat, not every such curve was filed as active; the % refers to the signal ratio; note: % is set by controls: 0 for no effect and ±100 for the full control effect); conditions: HeLa MMTV-bla, GRE beta-lactamase ratio, antagonist mode, 18 h; series mostly up to 76.8 µM
Summary of the method: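 Antagonist-mode qHTS: compound titrations added to GRE-bla HeLa cells, then dexamethasone 2 nM final; 18 h, 37 C. CCF4 FRET fluorescence normalized to dexamethasone and DMSO; IC50 from Hill fit.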

[30] = qHTS assay for small molecule activators of the p53 signaling pathway (AID 651743; active = well fitted activation curve with a large enough effect in the signal ratio, not every such curve was filed as active; the % refers to the signal ratio; note: % of control where 0% means no effect); conditions: HCT-116 p53RE-bla, beta-lactamase FRET ratio, 16 h; activation: stronger effect = higher value
Summary of the method: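 Following 16 hours of compound exposure at 37 C, HCT-116 cells bearing the p53RE-bla reporter were loaded with LiveBLAzer B/G FRET substrate for 2 hours at room temperature and fluorescence intensity was recorded.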

CCNc1nc(NC(C)C)nc(SC)n1
-4.47%: max response [10]
inactive: activation [1] -1.4% | Potency [2] | outcome [3] | Potency [5] | Potency [6] | Potency [7] | Potency [8] | outcome [9] | Potency [11] | Potency [12] | max response [14] -29% | activity change % (negative = inhibition) [15] 5.24% | Potency [16] | activation [17] -1.51% | max response [18] -2.07% | Potency [19] | max response [20] -10.8% | Potency [21] | max response [22] -3.53%
5.95%: max response [4]
-15.6%: max response [13]

CCCCCCCCCCCCC1=C(OC(C)=O)C(=O)c2ccccc2C1=O
inactive: activation [1] -4.72% | activation [23] -0.713% | activation [24] -3.65% | Potency [12] | activation [17] -0.928% | activation [25] 1.53% | max response [18] -5.69% | Potency [19] | max response [26] -15.3% | max response [20] -22.1% | max response [22] 0.383% | outcome [27]

CSc1nnc(C(C)(C)C)c(=O)n1N
-12%: max response [13]
-34.1%: max response [4]
active: Potency [11] 39.8 µM
inactive: Potency [28] | activation [23] -6.5% | activation [24] -5.36% | Potency [29] | outcome [3] | Potency [8] | Potency [12] | max response [14] 6.64% | activity change % (negative = inhibition) [15] -9.71% | Potency [16] | activation [30] -4.16% | max response [18] -2.71% | Potency [19] | max response [26] 6.99% | max response [20] -4.13% | Potency [21] | max response [22] 0.612%
-15.9%: max response [10]
